KDM4E inh = qHTS Assay for Inhibitors of Human Jumonji Domain Containing 2E (JMJD2E); AID 2147, 2009; JMJD2E catalytic domain, FDH-coupled NADH fluorescence (FDH is formaldehyde dehydrogenase); Potency, µM (titrated, usually from 57.1 µM), inactives show at the highest dose activity change, negative = inhibition, most hits filed as inhibitors; 230,000 tested, 1.6% active; Lysine-specific demethylase 4E (Homo sapiens), B2RXH2; active means well fitted inhibition curve with a large enough effect, not every such curve was filed as active; inconclusive means small, poorly fitted or top-dose-only effect, or another doubt; inactive means no such curve, though single readings can be large or run the other way;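 further: potency means the concentration at half of the fitted maximal effect; 0% = wells with enzyme and -100% = buffer wells without enzyme; nearly all actives have a fitted effect of over 50% in size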
Target sequence (B2RXH2 1-337 limits assumed): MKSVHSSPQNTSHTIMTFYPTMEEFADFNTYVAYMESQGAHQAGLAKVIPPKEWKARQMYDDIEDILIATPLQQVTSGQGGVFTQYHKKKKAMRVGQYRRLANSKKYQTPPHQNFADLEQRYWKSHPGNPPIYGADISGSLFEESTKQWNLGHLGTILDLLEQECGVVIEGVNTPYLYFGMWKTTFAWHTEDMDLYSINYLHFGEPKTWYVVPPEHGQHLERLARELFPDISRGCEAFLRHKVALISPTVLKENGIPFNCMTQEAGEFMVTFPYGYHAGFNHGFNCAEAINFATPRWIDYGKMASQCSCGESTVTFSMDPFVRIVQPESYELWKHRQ
Sfp inh = qHTS Assay for Inhibitors of Bacillus subtilis Sfp phosphopantetheinyl transferase (PPTase). 4'-phosphopantetheinyl transferase ffp (Bacillus subtilis), Q9F4F7. Biochemical Sfp PPTase activity, qHTS. Potency, µM, inactives show largest response in the series, negative = inhibition, actives largely listed as inhibitors. 310,000 tested, 3.5% active. AID 1490, 2009;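 further: the enzyme is Sfp with the accession as filed and its product quenches rhodamine fluorescence; potency means the concentration at half of the fitted maximal effect; 0% = enzyme reaction without inhibitor and -100% = no enzyme wells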
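Reaction rates are the 30-min fluorescence difference (ex 525, em 598 nm) in wells containing 15 nM Sfp, 5 uM rhodamine-CoA and 12.5 uM BHQ-2-YbbR at pH 7.6 with 10 mM MgCl2.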
LMNA splice mod = qHTS Assay for Modulators of Lamin A Splicing. HeLa LMNA splicing GFP/RFP minigene ratio, 48 h. Potency, µM (highest dose often 46.1 µM), without a hit: at the top dose ratio change, negative = inhibition, hits mostly inhibitors. 200,000 tested, 0.01% active; active means well fitted inhibition curve with a large enough effect in the signal ratio, with a control signal flat, not every such curve was filed as active; inconclusive means small, poorly fitted or top-dose-only effect, or effect the other way, or a change in a side signal; the % refers to the signal ratio; further: potency means the concentration at half of the fitted maximal effect; on the % scale 0 is the no-effect control and ±100 the full control effect
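S3 HeLa stable clones carrying a lamin A-EGFP splicing minigene plus DsRed2 were seeded at 600 cells/well in Opti-MEM with 2% FBS, pin-dosed and incubated 48 h at 37°C. Acumen cytometry (488 nm) gave the GFP/RFP total-intensity ratio.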
miR-21 act = qHTS Assay for Modulators of miRNAs and/orActivators of miR-21. HeLa miR-21 FLuc reporter, luciferase, 48 h. Potency, µM (series often up to 38.3 µM), without a hit: top-dose activity change, positive = activation, hits mostly activators. 340,000 tested, under 10 active. AID 2288, 2010;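 further: % of control where 0% means no effect; miR-21 action dims this reporter so a rising signal means less miR-21 action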
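Luminescence from a firefly luciferase reporter carrying a miR-21 binding site downstream, stably expressed under a CMV promoter in HeLa cells that make miR-21 endogenously, reports miRNA modulation after 48 h compound exposure up to approximately 40uM final.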
G9a block = qHTS Assay for Inhibitors of Histone Lysine Methyltransferase G9a | 350,000 tested, 8.8% active | G9a H3K9 monomethylation, AlphaScreen, 2 h | Potency, µM (titrated, usually from 102 µM), without a hit: top-dose activity, negative = inhibition, actives largely listed as inhibitors | AID 504332, 2011; further: potency means the concentration at half of the fitted maximal effect; on the % scale 0 is the no-effect control and ±100 the full control effect; nearly all actives have a fitted effect of over 75% in size
Target sequence (Q96KQ7 913-1193 limits assumed): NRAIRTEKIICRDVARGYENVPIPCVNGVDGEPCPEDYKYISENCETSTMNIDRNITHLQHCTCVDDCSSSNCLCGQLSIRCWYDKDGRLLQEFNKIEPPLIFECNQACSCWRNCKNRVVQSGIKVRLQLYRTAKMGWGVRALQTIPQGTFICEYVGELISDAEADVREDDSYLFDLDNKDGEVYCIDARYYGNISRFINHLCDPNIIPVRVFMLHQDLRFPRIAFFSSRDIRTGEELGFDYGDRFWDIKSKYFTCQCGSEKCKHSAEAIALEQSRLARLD
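Using a bead-based AlphaScreen, monomethylated H3K9 product from 2 h room-temperature reactions (G9a 20 nM, peptide 500 nM, SAM 20 uM) was detected with 0.5 ug/mL rabbit anti-H3K9me1 antibody.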
ALDH1A1 block = qHTS Assay for Inhibitors of Aldehyde Dehydrogenase 1 (ALDH1A1) | Aldehyde dehydrogenase 1A1 (Homo sapiens), P00352 | Purified ALDH1A1, NADH fluorescence, propionaldehyde substrate | Potency, µM (top dose mostly 75.3 µM), for inactives: at the highest dose activity, negative = inhibition, most hits filed as inhibitors | 220,000 tested, 7.3% active | AID 1030, 2008; active means well fitted inhibition curve with a large enough effect, not every such curve was filed as active; inconclusive means small, poorly fitted or top-dose-only effect, or another doubt; inactive means no such curve, though single readings can be large or run the other way;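 further: potency means the concentration at half of the fitted maximal effect; plate controls were no enzyme wells and a reference inhibitor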
Starred values were filed as active, the others as inactive; ? = inconclusive; / = not tested or not shown; [ ] = dose if it differs, or a comment. The list is not random: actives were taken first. Their share in the collection is about 13%. Unless noted, the call rests on the fitted dose curve; in most records, active means well fitted curve in the direction sought with a large enough effect; inconclusive means small, poorly fitted or top-dose-only effect, or another doubt; inactive means no such curve, though single readings can be large; an effect the other way counts as inactive or inconclusive.

SMILES	KDM4E inh	Sfp inh	LMNA splice mod	miR-21 act	G9a block	ALDH1A1 block
CC(C)OC(=O)c1c(NC(=O)c2cccc(C(F)(F)F)c2)sc2c1CCCC2	/	/	/	-2%	?	/
Cc1cc(C)n(-c2nc3ccccc3nc2Nc2ccc(N(C)C)cc2)n1	/	/	/	0%	1.8µM*	/
COc1ccccc1NC=C1C(=O)OC2(CCCCC2)OC1=O	-24%	-1%	8%	-11%	5%[59 µM]	0.056µM*
Cc1ccc(NC(=O)c2sc3nc(-c4ccc(F)cc4)cn3c2C)c(C)c1	/	/	-9%[46 µM]	-10%	5%[59 µM]	/
COc1ccccc1N1CCN(/N=C/c2cc([N+](=O)[O-])ccc2Cl)CC1	-2%	11%	/	2%	?	22µM*
O=C(NC1CCCCC1)NC1CCN(C(=S)NCc2ccco2)CC1	-8%	13%	6%	-3%	15%[59 µM]	1%
COc1ccc2[nH]c(=O)c(CN(Cc3cccs3)C(=S)Nc3cccc(C)c3)cc2c1	0%	-10%	-12%	1%	-6%[59 µM]	?
O=C1OC2(CCCCC2)OC(=O)C1=CNc1nc2ccccc2s1	5%	3%	2%	-19%	?	11µM*
COc1cc(C2c3c(oc4ccccc4c3=O)C(=O)N2Cc2ccc(C)cc2)ccc1O (configuration not stated)	/	/	-4%[46 µM]	0%	4%[59 µM]	/
CN(C)S(=O)(=O)c1cccc(NC(=O)COC(=O)c2ccc(Br)o2)c1	1%	5%	1%[0.0737 µM]	0%	39%[0.501 µM]	3%
CCOC(=O)c1c(NC(=O)COC(=O)Cn2cnc3ccccc32)sc(C)c1C	-15%	2%	?	-37%	-44%	?
CN(C)CCCN(C(=O)c1ccc(S(=O)(=O)N(C)C)cc1)c1nc2ccc(F)cc2s1	-1%	13%	8%[46 µM]	-15%	-33%	5%
COc1cc(C2C(C(C)=O)=C(O)C(=O)N2Cc2ccccc2)ccc1O (configuration not stated)	/	11%	/	-4%	45µM*	/
CC[C@@H](c1ccccc1)n1c(=O)n2n(c1=O)[C@H]1[C@H](O)[C@H]3O[C@H]3C(=O)[C@H]1CC2	/	9%	/	/	/	-1%[13.5 µM]
Cc1occc1-c1nnc(SCC(=O)NC2CCC(C)CC2)o1 (configuration not stated)	/	/	/	/	7%[59 µM]	/
O=C(Nc1ccc(F)c(F)c1)C1CCCN1S(=O)(=O)c1ccc(F)cc1 (configuration not stated)	/	5%	/	6%	7%	/
O=C(Nc1sc2c(c1C(=O)c1ccccc1)CCCC2)c1cccnc1	?	17%	3%	-3%	40µM*	?
Cn1c(=O)n(C)c2cc(S(=O)(=O)NCc3ccccc3)ccc21	0%	21%	-13%	2%	-23%	?
COc1cccc(C(=O)/C=C/c2ccc(OCC#N)c(OC)c2)c1	-2%	-10%	?	?	-5%[59 µM]	8.9µM*
CC(C)CN1CCC(C(=O)NCC2CCCO2)CC1 (configuration not stated)	?	?	-1%	-1%	10µM*	?
Cc1ccc(C)c2nc3sc(C(=O)O)cc3cc12	?	11%	?	-34%	40µM*	?
Cc1cc(/C=C(\C#N)C(=O)Nc2ccccc2)c(C)n1-c1ccc(C(=O)O)cc1	?	-12%	/	-2%	-24%	1µM*
O=C(/C=C/c1ccco1)NCc1ccco1	-20%	-25%	/	-7%	50µM*	/
Cc1ccc(NC(=O)COC(=O)/C=C/c2ccc(Br)o2)cc1S(=O)(=O)N(C)C	-8%	?	8%[46 µM]	2%	?	20µM*
CC(=O)OCC1OC(Oc2cc(OC(C)=O)c3c(=O)cc(-c4ccc(OC(C)=O)c(OC(C)=O)c4)oc3c2)C(OC(C)=O)C(OC(C)=O)C1OC(C)=O (configuration not stated)	?	7%	/	/	/	-2%
SMILES	KDM4E inh	Sfp inh	LMNA splice mod	miR-21 act	G9a block	ALDH1A1 block
Cc1ccc(-c2cc(-c3ccccc3)c(C#N)c(N)n2)o1	?	7.9µM*	?	0%	2.8µM*	?
Cc1cccc(C)c1NC(=S)N1CCC(c2ccccc2)C1 (configuration not stated)	1%	3%	21%[46 µM]	6%	17%	-3%
CCN1CCN(c2cc3c(cc2F)c(=O)c(C(=O)O)cn3C2CC2)CC1	?	15%	?	0%	32µM*	?
O=C1c2cccc3c(O)ccc(c23)C(=O)N1c1ccc(Cl)cc1	/	?	/	-60%	45µM*	/
CC1(C)CC(=O)C(C=Nc2ccccc2)=C(O)C1	7%	0%	12%	-6%	?	3%
COCCNC(=S)c1ccc(Br)cc1	-16%	45µM*	/	-5%	/	8.9µM*
O=c1c(-c2ccc(Br)cc2)coc2c(CN3CCCCC3)c(O)ccc12	/	21%	/	-1%	7%	/
Cc1c(C(=O)OC2CCCC2)[nH]c2c1C(=O)CC(c1ccco1)C2 (configuration not stated)	-5%	-14%	?	14%	?	11µM*
COc1ccc(N2C(=O)CC(N3CCCC4CCCCC43)C2=O)cc1 (configuration not stated)	4%	-4%	-4%	2%	?	8.9µM*
Cc1ccc(C(=O)CCC(=O)OCC(=O)N(CC(C)C)c2c(N)n(Cc3ccccc3)c(=O)[nH]c2=O)cc1	/	/	/	/	-2%	/
COC(=O)c1ccccc1NC(=O)Cn1nc(C)c2nn(-c3ccc(Cl)cc3)c(C)c2c1=O	/	/	-5%[46 µM]	0%	4%[59 µM]	/
Cn1nnnc1SCC(=O)Nc1ccccc1[N+](=O)[O-]	-7%	16%	-1%	-3%	6%	?
O=C(N/N=C1\C(=O)c2cccc3cccc1c23)c1ccc(O)cc1	17%	-12%	-27%[46 µM]	-11%	-24%	10µM*
COc1ccc2oc(=N)c(C(=O)NCc3ccccc3)cc2c1	/	10%	/	0%	35µM*	/
COc1ccc(C2(C)NC(=O)N(CC(=O)Nc3cccnc3Cl)C2=O)cc1 (configuration not stated)	/	14%	/	-3%	66%	/
O=C(NNC(=O)C1CCCC1)c1cc([N+](=O)[O-])cc([N+](=O)[O-])c1	/	/	/	/	2%[12.7 µM]	/
CCOc1ccc(N(CC(=O)Nc2ccccc2CC)S(=O)(=O)c2c(C)noc2C)cc1	/	/	/	27%	3%[59 µM]	/
CCc1ccc(-c2csc(NC(=O)C3=NN(c4ccccc4)C(=O)CC3)n2)cc1	-20%	5%	?	-12%	-16%[59 µM]	0%
Cc1cccc(C(=O)N=c2c(C#N)cc3c(=O)n4cccc(C)c4nc3n2Cc2ccco2)c1	?	28µM*	-6%	-4%	-51%	?
Cc1ccc(-c2nn(-c3ccc(F)cc3F)c3c2cnc2c(F)cccc23)cc1	/	/	8%[46 µM]	-10%	13%[59 µM]	/
O=C(C[n+]1ccc(C(=O)N/N=C/c2ccc(O)cc2)cc1)c1ccccc1	?	?	0%	-7%	14µM*	1.6µM*
